Assay outcomes: PubChem BioAssay, The Scripps Research Institute Molecular Screening Center
HTR5A ag: HTR5A agonists in luminescence cell assay, primary screen, counter-screen for OPRM1-OPRD1 heterodimer agonist project, full-deck HTS. cell-based. 5-hydroxytryptamine receptor 5A (Homo sapiens), P47898. activation, % at 9.3 µM. AID 504692, 2011. 340,000 tested, 0.61% active; in the data active means activation mostly above about 9.5%, no sharp cut-off; inactive means mostly below about 7.6%;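 further: 0% = cells with vehicle only and 100% = reference agonist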
HTR5A inv ag: HTR5A inverse agonists in luminescence cell assay, primary screen, counter-screen for OPRM1-OPRD1 heterodimer inverse agonist project, full-deck HTS; 5-hydroxytryptamine receptor 5A (Homo sapiens), P47898; HTR5A cell line, inverse agonism; inhibition, % at 9.3 µM; 340,000 tested, 0.083% active; in the data active means inhibition mostly above about 23%, no sharp cut-off; inactive means mostly below about 18%;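 further: 0% = cells with DMSO and 100% = no-cell wells with DMSO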
OPRM1-OPRD1 inv: inverse agonists of MOR-DOR heterodimerization, primary screen, cell-based, luminescence; cell-based MOR-DOR heterodimer luminescence, inverse agonism; 340,000 tested, 0.21% active; Mu-type opioid receptor (Homo sapiens) + Delta-type opioid receptor (Homo sapiens), …; inhibition, % at 9.3 µM; AID 504357, 2011; in the data active means inhibition above about 22%, passing the limit was not always enough;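 further: 0% = cells with DMSO and 100% = wells without cells with DMSO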
Target sequence (P35372 whole entry, looked up): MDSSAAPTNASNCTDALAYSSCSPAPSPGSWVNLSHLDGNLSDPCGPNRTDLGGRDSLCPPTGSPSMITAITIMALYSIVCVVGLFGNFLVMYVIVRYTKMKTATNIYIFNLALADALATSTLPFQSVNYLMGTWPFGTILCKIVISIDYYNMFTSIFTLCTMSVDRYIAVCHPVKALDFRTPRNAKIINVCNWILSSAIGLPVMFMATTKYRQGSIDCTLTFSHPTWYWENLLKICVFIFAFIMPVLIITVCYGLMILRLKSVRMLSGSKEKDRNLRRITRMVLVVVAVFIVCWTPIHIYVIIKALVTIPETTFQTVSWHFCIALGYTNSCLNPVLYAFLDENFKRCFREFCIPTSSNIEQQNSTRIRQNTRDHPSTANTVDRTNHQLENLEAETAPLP
Target sequence (P41143 whole entry, looked up): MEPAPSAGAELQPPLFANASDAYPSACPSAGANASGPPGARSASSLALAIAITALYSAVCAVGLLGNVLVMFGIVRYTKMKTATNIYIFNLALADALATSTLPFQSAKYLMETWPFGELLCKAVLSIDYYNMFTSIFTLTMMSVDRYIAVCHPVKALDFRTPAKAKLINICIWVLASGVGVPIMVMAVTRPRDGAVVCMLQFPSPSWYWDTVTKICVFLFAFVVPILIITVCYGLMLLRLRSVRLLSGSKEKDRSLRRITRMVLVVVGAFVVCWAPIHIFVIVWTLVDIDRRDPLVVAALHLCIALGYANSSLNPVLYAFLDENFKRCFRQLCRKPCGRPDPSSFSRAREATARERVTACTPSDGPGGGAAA
MOR-DOR ag: agonists of OPRM1-OPRD1 heterodimerization, primary screen, cell-based, luminescence. 340,000 tested, 0.3% active. Mu-type opioid receptor (Homo sapiens) + Delta-type opioid receptor (Homo sapiens), …. activation, % at 9.3 µM. cells. AID 504326, 2011; in the data active means activation above about 18%;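 further: 0% = vehicle-treated cells and 100% = reference agonist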
* marks the source's active call; other numbers are inactive results. Most compounds without a hit are left out; they make up all but 1.1% or so of the library.

SMILES | HTR5A ag | HTR5A inv ag | OPRM1-OPRD1 inv | MOR-DOR ag
O=[N+]([O-])c1ccc2[nH]ncc2c1 | 12* | -34 | 11 | -2
O=C1Nc2ccccc2C1=Nc1cccc(Cl)c1 | -6 | 21 | 53* | -11
Nc1c(N(CCO)C(=O)C2CCCC2)c(=O)[nH]c(=O)n1Cc1ccccc1 | 8 | 3 | 0 | 0
CC1CCN(S(=O)(=O)c2ccc(NC(=O)Cn3nnc(-c4ccccc4)n3)cc2)CC1 | 16* | -42 | -168 | 31*
CN(C)/C=C/c1oc2ccc(O)cc2c1[N+](=O)[O-] | -11 | 30* | 41* | -8
O=C(Nc1ccc(Oc2cccc(C(F)(F)F)c2)nc1)c1ccco1 | 5 | -31 | -7 | 1
Cc1cc(/C=C\c2nc(O)c([N+](=O)[O-])c(=O)[nH]2)c(C)n1-c1ccccc1 | -4 | 13 | -194 | 34*
Cc1ccc2c(c1)c1c3n2CCN(C(=O)CN2CCN(C)CC2)C3CCC1 (stereo not given) | 9.1* | -4 | 4 | -1
O=S(=O)(Nc1cccc(-c2ccc(N3CCCCCC3)nn2)c1)c1ccc(C(F)(F)F)cc1 | 11* | 13 | -7 | 1
CCOCCCNC(=O)CS(=O)(=O)Cc1nc(-c2cccc(OC)c2)oc1C | -8 | 20 | -3 | 1
COc1cc2c(cc1OC)C1(CCCC1)CNC2c1cccc([N+](=O)[O-])c1 (stereo not given) | -13 | 38* | 35* | -7
CC(C)CN(Cc1cc(=O)oc2cc(-c3ccccc3)c(O)cc12)CC(C)C | 17* | 10 | -105 | 20*
CCC(NC(=O)CCc1c(C)c2cc3c4c(oc3cc2oc1=O)CCCC4)C(=O)O (stereo not given) | 2 | -9 | 8 | -1
O=C(CCl)N(c1ccccc1)C1CCCCC1 | 42* | 4 | -178 | 33*
O=[N+]([O-])c1cc(S(=O)(=O)NC2=NCCCCC2)ccc1NCC1CCCCC1 | 4 | -31 | -15 | 3
CCOC(=O)C1(CC2CC2)CCN(Cc2cn[nH]c2-c2cccc(F)c2)CC1 | -3 | -5 | -111 | 16
COc1cc2c(cc1OC)C(c1cccc([N+](=O)[O-])c1)NC(=O)C2 (stereo not given) | -4 | 2 | 8 | -2
Cc1onc(C(=O)N2CCN(C(c3ccccc3)c3ccccc3)CC2)c1[N+](=O)[O-] | 13* | -33 | -81 | 16
CN1CCC(N(C)C(=O)c2cc(-c3ccc(F)cc3)nc3ccccc23)CC1 | -5 | 18 | -6 | 1
Cc1nc(CNC(=O)CC2C(=O)NCCN2Cc2ccoc2)nc2c1CCCC2 (stereo not given) | -6 | -10 | 22 | -4
CCN1C(N(C)CCc2c[nH]c3ccccc23)=N[C@@H](c2cccc(C(F)(F)F)c2)C(C(=O)OC)=C1C | 22* | -66 | -19 | 3
Cc1ccc(Cn2ccsc2=NC(=O)CCl)cc1 | 92* | -46 | -294 | 59*
CC(C)(CCl)C(=O)Nc1ccnc(-c2ccncc2)n1 | 0 | -2 | 5 | -1
CCOc1ccc(C(=O)Nc2cccc([N+](=O)[O-])c2)cc1Br | 9.2* | -22 | -19 | 4
Nc1c(C(=O)Nc2ccc(S(=O)(=O)N3CCCC3)cc2)sc2nc3cc4c(cc3cc12)CCC4 | 0 | 15 | -13 | 2
SMILES | HTR5A ag | HTR5A inv ag | OPRM1-OPRD1 inv | MOR-DOR ag
C=CCNCc1cc(=O)n2c(-c3ccccc3)csc2n1 | 2 | -6 | 14 | -3
Nc1nonc1C(=O)NCCNCc1cc(Br)ccc1OCc1ccc(F)cc1 | -4 | 9 | -17 | 4
COc1ccc(/C=N/NC(=O)CCn2c3ccccc3c3ccccc32)cc1O | 8 | 9 | -2 | 0
O=Nc1c(O)c2ccccc2c2ccccc12 | 12* | -10 | -99 | 18
COc1ccc(CCN2CC(C(=O)N(C)Cc3ccc4nsnc4c3)CCC2=O)cc1 (stereo not given) | 0 | 5 | 5 | -1
CCN(CC)Cc1c(O)ccc2occ(C(=O)c3ccccc3)c12 | -2 | 8 | 12 | -2
CN(Cc1cn(C)nc1-c1ccc(Oc2ccccc2)cc1)CC1COCCO1 (stereo not given) | 3 | -13 | 9 | -2
CCOC(=O)c1c(N2C(=O)Nc3ccccc3N2O)n[nH]c1-c1cccc(OC)c1 | 1 | 10 | 3 | 0
O=C(NCC1COc2ccccc2O1)c1cn(Cc2ccc(F)cc2)nn1 (stereo not given) | 13* | -42 | 3 | 0
CCc1cc2c(COC(=O)c3cccc(NS(C)(=O)=O)c3)cc(=O)oc2cc1O | 12* | -16 | -86 | 10
O=C(CCCCCn1c(=S)[nH]c2ccc(N3CCOCC3)cc2c1=O)NCc1ccccc1Cl | 0 | -12 | -35 | 7
O=C1CCCN1C(=O)CSc1nnnn1-c1ccccc1 | 2 | -7 | 12 | -2
Cc1ccccc1OCCc1c(C)[nH]c(=S)[nH]c1=O | 12* | -3 | 22 | -5
Cc1cccc(C(=O)NC(=S)Nc2ccc(Cc3ccncc3)cc2)c1 | 12* | -32 | 8 | -1
Cc1[nH][nH]c(=O)c1C(c1c(C)[nH][nH]c1=O)c1cn(Cc2ccccc2Cl)c2ccccc12 | 3 | -11 | 16 | -4
CCCCSCCCNC(=O)C1CCC(CNS(=O)(=O)c2ccccc2)CC1 (stereo not given) | 12* | -49 | -11 | 2
CC(C)C[C@@H](CN1CCC[C@@H]1CN1C(=O)C(=O)NC[C@@H]1Cc1ccccc1)N1C[C@H](Cc2ccccc2)N(CC2CCCCCC2)C(=O)C1=O | 10* | -39 | 7 | -1
CCOC(=O)c1cc(CNC(=O)c2c(C)oc3c2CCCC3)c(C)o1 | 11* | -3 | -6 | 1
CCOC(=O)N1CCN(C(=O)c2ccc(Cl)c(S(=O)(=O)N3CCCC3)c2)CC1 | -1 | 10 | 10 | -2
O=C(CSc1nnc(-c2ccc(Cl)cc2)n1-c1ccc(Cl)cc1)N/N=C/c1ccco1 | 1 | -5 | -33 | 7
Cc1ccccc1Oc1nc(-c2ccccn2)nc2ccccc12 | -5 | 14 | -7 | 1
CCCCNc1c(-c2ccc(OC)c(Sc3ccc(OC)cc3)c2)nc2ccccn12 | 11* | -28 | -64 | 11
Nc1cccc(Nc2nc(OC(C(F)(F)F)C(F)(F)F)nc(OC(C(F)(F)F)C(F)(F)F)n2)c1 | 12* | -10 | -56 | 10
CCCNC(=O)Cc1c(OC)ccc2cc(Br)ccc12 | 13* | -46 | -18 | 3
